Reference: PubChem BioAssay (EPA / NIEHS)
“And” between values parts separate entries of the source, which are not always exact repeats. Equal values may be shown once. Inconclusive results are not listed. The source made the active and inactive calls. The calls were made as follows: active = hit-call score of the fitted dose curve at least 0.9, where 1 is the maximum; inconclusive = response in the unintended direction; inactive = score below 0.9.

Read-out: Cytochrome P450 2B6 (Homo sapiens) (UniProt P20813)
Assay: CLD_CYP2B6_48hr: CellzDirect (CLD) Gene Expression Assay for xenobiotic metabolism (CYP2B6) at 48 hours (AID 2283699);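 also: actives raise transcript level above DMSO so potency reflects induction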
Procedure: CLD_48hr is a cell-based, multiplexed-readout assay that uses hepatocyte, a human liver primary cell, with measurements taken at 48 hours after chemical dosing in a 96-well plate.CLD_CYP2B6_48hr is one of 16 assay component(s) measured or calculated from the CLD_48hr assay. It is designed to make measurements of mRNA induction, a form of inducible reporter, as detected with chemiluminescence signals by Quantitative Nuclease Protection Assay (qNPA) technology.Data from the assay component CLD_CYP2B6_48hr was analyzed at the endpoint, CLD_CYP2B6_48hr, in the positive analysis fitting direction relative to DMSO as the negative control and baseline of activity. Using a type of inducible reporter, gain-of-signal activity can be used to understand changes in the reporter gene as they relate to the gene CYP2B6. Furthermore, this assay endpoint can be referred to as a primary readout. To generalize the intended target to other relatable targets, this assay endpoint is annotated to the cyp intended target family, where subfamily is xenobiotic metabolism.
Human hepatocyte cultures were treated daily for two consecutive days with fresh dosing solutions containing appropriate concentrations of the 320 ToxCast chemicals (chemical identities were blinded to CellzDirect and other ToxCast collaborators), vehicle control (0.2% DMSO), and positive control inducers as summarized in Table 1. Due to the large number of treatment groups and chemicals examined, the ToxCast chemicals were divided into two groups (spanning two independent cultures of hepatocytes from separate donor preparations (Hu778: ToxCast plates 1 and 2; Hu776: ToxCast plates 3 and 4). Each preparation of human hepatocyte cultures was treated with respective vehicle control, medium only control, set of six positive controls/reference chemicals for the five hepatic receptor pathways, and a subset of eight of the ToxCast chemicals (indoxacarb, pyrithiobac-sodium, norflurazon, cyhalofop-butyl, methomyl, thiram, acetochlor, and propiconazole). These replicate data, coupled with internal replicates designed within the blinded ToxCast chemical library, provided additional data to evaluate interindividual differences between hepatocyte preparations and their potential impact on chemical profiles.Cell morphology and integrity were evaluated using phase-contrast microscopy as an indicator of hepatocyte cell health (Tyson & Green, 1987). Cultures for each treatment group (i.e., media, vehicle [0.2% DMSO], positive control inducers [multiple concentrations], and the ToxCast chemicals [multiple concentrations]) were observed and cell morphology was assessed relative to vehicle control cultures at each harvest time point (0, 6, 24, or 48 h). […] Images were evaluated at the conclusion of the study to assess changes in cell integrity and account for the effects of chemical exposure on uncharacteristic changes in concentration-dependent gene expression profiles. The results from these determinations of apparent cytotoxicity were annotated (yes/no) alongside the corresponding qNPA data for reference.At the conclusion of each treatment period, hepatocyte cultures (96-well) were washed with 1 volume of HBSS, lysed by addition of 25 ul ArrayPlate lysis buffer (HTG, Tucson, AZ), and 70 ul/well of Denaturation Oil, denatured by incubation at 95C for 10 min, and frozen at approximately -70C until analysis by nuclease protection assay (qNPA) (Roberts et al., 2007). For qNPA analysis, cell lysates were thawed at 50C for approximately 30 min, qNPA probes were added, and samples were incubated at 95C for 10 min to begin the detection process by denaturing the target RNA, dissociating the duplexes and secondary structure hybridization. At the conclusion of the hybridization period, S1 nuclease reagent was added to each sample to digest all nonprotected nucleotides at 50C for 60-90 min. […]

Structure (SMILES)	outcome	AC50
CCNc1nc(N)nc(Cl)n1	inactive	–
c1ccc2[nH]c(-c3cscn3)nc2c1	inactive	–
CCN(Cc1c(F)cccc1Cl)c1c([N+](=O)[O-])cc(C(F)(F)F)cc1[N+](=O)[O-]	–	0.273 µM (active)
C#CCOC(=O)[C@@H](C)Oc1ccc(Oc2ncc(Cl)cc2F)cc1	inactive	–
COC(=O)c1ccccc1S(=O)(=O)NC(=O)Nc1nc(OC(F)F)cc(OC(F)F)n1	inactive	–
CCOC(=O)COc1cc(-n2ncc(C(F)(F)F)c(C)c2=O)c(F)cc1Cl	inactive	–
CC(C)(C)[C@@H](O)[C@@H](Cc1ccc(Cl)cc1)n1cncn1	inactive	–
CCCCOCCOCCOCc1cc2c(cc1CCC)OCO2	–	0.83 µM (active)
CCC(O)=C1C(=O)CC(C(=O)O)CC1=O (stereo not drawn)	–	0.000247 µM (active)
COC(=O)CSc1cc(N=c2sc(=O)n3n2CCCC3)c(F)cc1Cl	–	4.48 µM (active)
CN(C)C(=O)Nc1ccc(Cl)c(Cl)c1	–	3.85 µM (active)
CC1(C)C(C=C(Cl)Cl)C1C(=O)OCc1cccc(Oc2ccccc2)c1 (stereo not drawn)	–	3.87 µM (active)
CCCCC(CC)COC(=O)c1ccccc1C(=O)O (stereo not drawn)	–	20 µM (active)
CCOC(=O)NCCOc1ccc(Oc2ccccc2)cc1	–	10.8 µM (active)
CCCN(CCC)C(=O)SCC	–	381 nM (active) and 209 nM (active)
CCOC(=O)C(C)Oc1ccc(Oc2nc3ccc(Cl)cc3o2)cc1 (stereo not drawn)	inactive	–
CCSC(=O)N(CC(C)C)CC(C)C	inactive	–

Structure (SMILES)	outcome	AC50
CCCOC(=O)c1ccc(C(=O)OCCC)nc1	inactive	–
C=CCOC(Cn1ccnc1)c1ccc(Cl)cc1Cl (stereo not drawn)	–	0.163 µM (active)
COC(=O)c1cccc(C)c1S(=O)(=O)NC(=O)Nc1nc(OCC(F)(F)F)nc(N(C)C)n1	–	5.1 µM (active)
c1ccc(Nc2ccccc2)cc1	–	4.79 µM (active)
S=C(S)NCCNC(=S)S.[Mn+2].[S-]C([S-])=NCCN=C([S-])[S-].[Zn+2]	inactive	–
CCCCCOC(=O)COc1cc(N2C(=O)C3=C(CCCC3)C2=O)c(F)cc1Cl	inactive	–
CCCN(CCC)c1c([N+](=O)[O-])cc(C(F)(F)F)c(N)c1[N+](=O)[O-]	–	3.56 µM (active)
CCCCC(CC)CN1C(=O)C2C3C=CC(C3)C2C1=O (stereo not drawn)	–	4.6 µM (active)
CCCCCCC(C)OC(=O)COc1nc(F)c(Cl)c(N)c1Cl (stereo not drawn)	inactive	–
CCCCOC(=O)C(C)Oc1ccc(Oc2ccc(C(F)(F)F)cn2)cc1 (stereo not drawn)	inactive	–
CC(C)(c1ccc(O)cc1)c1ccc(O)cc1	inactive	–
CCN(CC)C(=O)c1cccc(C)c1	–	3.6 µM (active)
COC(=O)c1c(Cl)nn(C)c1S(=O)(=O)NC(=O)Nc1nc(OC)cc(OC)n1	inactive	–
CCC(C)OC(=O)N1CCCCC1CCO (stereo not drawn)	inactive	–
OB(O)O	inactive	–
CCCCOC(=O)[C@@H](C)Oc1ccc(Oc2ccc(C(F)(F)F)cn2)cc1	inactive	–
